From the supplement of paper PMC11060735
Structures can show the parent of a compound that is named as a salt. The full ranking holds about 1,800 compounds; the median of “GFP- (p16Ink4a-) cell count relative to negative-control wells” is about 0.99, and the lowest 2% start at about 0.5. The sample as a whole holds a higher share of the lowest values than the screen did.

tested on: mouse p16Ink4a+/- lung fibroblasts (INKBRITE, bleomycin-injured); assay: GFP- (p16Ink4a-) cell count relative to negative-control wells (fold of vehicle); higher = more p16Ink4a- cells surviving; settings: 1 µM; 3 days

SMILES | GFP-
Nc1nc(N)c(N=O)c(OCC2CCCCC2)n1 | 1.07
C=CC[N+]1([C@H]2C[C@H]3[C@@H]4CC[C@H]5C[C@H](O)[C@@H](N6CCOCC6)C[C@]5(C)[C@H]4CC[C@]3(C)[C@H]2OC(C)=O)CCCC1 [Rocuronium] | 0.894
CCO/C(O)=C1\C(C)=NC(C)=C(C(=O)OC)C1c1cccc(Cl)c1Cl (stereo not given) [Felodipine] | 0.531
Cc1cc(NC(=O)Nc2ccc(N(C)C)cc2)c2cc(F)cc(F)c2n1 | 1.15
O=C1Nc2ccc(I)cc2/C1=C/c1cc(Br)c(O)c(Br)c1 | 1.02
C=C1C(=O)[C@@]23C(CC[C@@H]1[C@H]2O)[C@@]12CO[C@]3(O)[C@@H](O)[C@@H]1C(C)(C)CC[C@@H]2O (stereo partly drawn) [Oridonin] | 0.884
COC[C@H](NC(=O)c1cnc(C)s1)C(=O)N[C@@H](COC)C(=O)N[C@@H](Cc1ccccc1)C(=O)C1(C)CO1 (stereo not given in full) [Oprozomib] | 0.381
CN1CC[C@H](c2c(O)cc(O)c3c(=O)cc(-c4ccccc4Cl)oc23)[C@H](O)C1 [Flavopiridol] | 0.326
Cc1ccnc2c1NC(=O)c1cccnc1N2C1CC1 [Nevirapine] | 1.06
Oc1ccc(-c2nc(-c3ccc(F)cc3)c(-c3ccncc3)[nH]2)cc1 | 1.02
COc1cc(-c2cc3ccccc3[nH]2)[nH]c1/C=C1\N=C(C)C=C1C [Obatoclax Mesylate] | 0.249
Cc1ccc(-n2sc(=O)n(Cc3ccc(F)cc3)c2=O)cc1 | 1.1
C[C@]12C=CC(=O)C=C1CC[C@H]1[C@@H]3C[C@@H](O)[C@](O)(C(=O)CO)[C@@]3(C)C[C@H](O)[C@@]12F [Triamcinolone] | 0.986
NC1(c2ccc(-c3nc4ccn5c(O)nnc5c4cc3-c3ccccc3)cc2)CCC1 | 0.82
Cn1c(=O)cc(N2CCC[C@@H](N)C2)n(Cc2ccccc2C#N)c1=O [Alogliptin] | 0.943
CC(C)C1CCC(C(=O)N[C@H](Cc2ccccc2)C(=O)O)CC1 (stereo not given in full) [Nateglinide] | 1.06
C#Cc1cccc(Nc2ncnc3cc(OCCOC)c(OCCO)cc23)c1 | 0.823
COc1ccc(-c2ccc3cc(C(=O)O)ccc3c2)cc1C12CC3CC(CC(C3)C1)C2 [Adapalene] | 1.05
Cc1onc(-c2c(Cl)cccc2Cl)c1C(=O)N[C@@H]1C(=O)N2[C@@H]1SC(C)(C)[C@@H]2C(=O)O [Dicloxacillin] | 0.966
CCN(CC)C(=S)SSC(=S)N(CC)CC [Disulfiram] | 0.453
